From PubChem BioAssay (EPA / NIEHS)
Results filed as inconclusive are left out. The source made the active and inactive calls. The calls were made as follows, unless noted: active = hit-call score of the fitted dose curve at least 0.9, where 1 is the maximum; inactive = score below 0.9.

How the values were obtained:
[1] = target: Glucocorticoid receptor (Homo sapiens) (UniProt P04150); experiment: ATG_GR_TRANS: Attagene TRANS-FACTORIAL HepG2 Assay for human Glucocorticoid Receptor (GR) (AID 2282978; active = hit-call score of the fitted dose curve at least 0.9, where 1 is the maximum;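 also: activators score as hits since higher reporter transcript over DMSO is fitted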); settings: HepG2 Attagene TRANS GR reporter, mRNA transcription
Glucocorticoid receptor (Homo sapiens), sequence (P04150 whole entry, looked up, the tested form may be a part): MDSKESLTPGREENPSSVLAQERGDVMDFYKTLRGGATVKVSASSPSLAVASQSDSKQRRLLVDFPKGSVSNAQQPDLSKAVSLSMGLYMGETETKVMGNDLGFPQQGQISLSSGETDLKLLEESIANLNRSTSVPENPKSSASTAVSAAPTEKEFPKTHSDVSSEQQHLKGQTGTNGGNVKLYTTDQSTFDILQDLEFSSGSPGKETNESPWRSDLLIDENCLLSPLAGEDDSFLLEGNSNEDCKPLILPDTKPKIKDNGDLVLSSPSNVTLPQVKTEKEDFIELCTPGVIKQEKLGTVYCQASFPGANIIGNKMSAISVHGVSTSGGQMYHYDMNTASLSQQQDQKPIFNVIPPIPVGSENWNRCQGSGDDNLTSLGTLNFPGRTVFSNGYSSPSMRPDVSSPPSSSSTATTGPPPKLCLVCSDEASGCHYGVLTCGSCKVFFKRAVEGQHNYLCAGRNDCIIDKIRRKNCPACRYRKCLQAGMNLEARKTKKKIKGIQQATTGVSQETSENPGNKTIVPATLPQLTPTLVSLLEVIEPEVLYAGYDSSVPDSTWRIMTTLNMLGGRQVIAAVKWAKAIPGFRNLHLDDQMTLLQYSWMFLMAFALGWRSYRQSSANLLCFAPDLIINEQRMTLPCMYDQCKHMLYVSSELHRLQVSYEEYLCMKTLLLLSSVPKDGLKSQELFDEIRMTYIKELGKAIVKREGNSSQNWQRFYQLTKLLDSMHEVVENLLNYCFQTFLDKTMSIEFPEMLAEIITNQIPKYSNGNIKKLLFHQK
Procedure, shortened: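 Exogenous NR-GAL4 fusion activity was assessed through induced GAL4-UAS reporter transcripts in transfected human HepG2 cells, quantified after 24 h by RT-PCR and fluorescent capillary electrophoresis with DMSO as baseline.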

[2] = target: Oxysterols receptor LXR-alpha (Homo sapiens) (UniProt Q13133); experiment: ATG_LXRa_TRANS: Attagene TRANS-FACTORIAL HepG2 Assay for human Liver X Receptor alpha (LXRa) (AID 2282980; active = hit-call score of the fitted dose curve at least 0.9, where 1 is the maximum); settings: HepG2 Attagene TRANS reporter, LXRa transactivation
Oxysterols receptor LXR-alpha (Homo sapiens), sequence (Q13133 whole entry, looked up, the tested form may be a part): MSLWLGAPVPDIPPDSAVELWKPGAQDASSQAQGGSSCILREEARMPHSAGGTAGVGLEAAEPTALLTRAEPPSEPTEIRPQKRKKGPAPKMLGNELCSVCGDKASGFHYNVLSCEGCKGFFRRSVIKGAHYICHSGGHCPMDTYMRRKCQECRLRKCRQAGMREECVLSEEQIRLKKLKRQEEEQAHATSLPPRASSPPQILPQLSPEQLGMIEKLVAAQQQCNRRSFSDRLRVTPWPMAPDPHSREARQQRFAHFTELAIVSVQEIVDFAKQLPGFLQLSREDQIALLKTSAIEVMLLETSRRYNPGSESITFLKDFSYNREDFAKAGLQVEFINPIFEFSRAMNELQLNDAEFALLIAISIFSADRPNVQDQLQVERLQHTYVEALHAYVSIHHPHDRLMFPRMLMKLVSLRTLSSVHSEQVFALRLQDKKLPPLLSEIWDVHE
Procedure, shortened: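 HepG2 cells transiently transfected with GAL4-UAS reporter units for chimeric NR-Gal4 proteins, exposed to chemicals for 24 h. Reporter mRNA quantified by RT-PCR and capillary electrophoresis; gain of signal fitted relative to DMSO.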

[3] = target: Oxysterols receptor LXR-beta (Homo sapiens) (UniProt P55055); experiment: ATG_LXRb_TRANS: Attagene TRANS-FACTORIAL HepG2 Assay for human Liver X Receptor beta (LXRb) (AID 2282981; active = hit-call score of the fitted dose curve at least 0.9, where 1 is the maximum); settings: HepG2 Attagene TRANS GAL4-LXRb reporter, mRNA
Oxysterols receptor LXR-beta (Homo sapiens), sequence (P55055 whole entry, looked up, the tested form may be a part): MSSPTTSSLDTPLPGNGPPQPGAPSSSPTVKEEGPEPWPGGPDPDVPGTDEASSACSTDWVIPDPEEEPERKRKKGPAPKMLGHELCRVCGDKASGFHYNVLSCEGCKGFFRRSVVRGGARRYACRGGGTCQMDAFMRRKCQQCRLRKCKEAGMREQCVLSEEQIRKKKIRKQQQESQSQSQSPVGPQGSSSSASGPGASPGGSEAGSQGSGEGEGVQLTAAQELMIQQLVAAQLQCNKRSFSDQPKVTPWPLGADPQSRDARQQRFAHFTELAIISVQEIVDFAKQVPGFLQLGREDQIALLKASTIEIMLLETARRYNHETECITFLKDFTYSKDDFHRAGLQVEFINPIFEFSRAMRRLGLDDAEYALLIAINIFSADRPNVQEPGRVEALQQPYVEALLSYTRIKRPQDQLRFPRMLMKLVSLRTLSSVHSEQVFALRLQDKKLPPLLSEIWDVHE
Procedure, shortened: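 After 24 h of chemical treatment, transfected HepG2 cells yield total RNA; reporter cDNA is PCR-amplified, FAM-labelled, HpaI-cut and run on capillary electrophoresis. Signal reflects chimeric LXRb-Gal4 activity on GAL4-UAS reporters.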

[4] = ATG_M_06_TRANS: Attagene TRANS-FACTORIAL HepG2 Assay for M06 Transcription Factor (Internal Marker) (AID 2282983; active = hit-call score of the fitted dose curve at least 0.9, where 1 is the maximum;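 also: reporter transcript level by RT-PCR then capillary electrophoresis fluorescence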); settings: HepG2 Attagene TRANS M06 internal marker reporter
Procedure, shortened: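 mRNA levels of a reporter transcript, quantified as FAM fluorescence on capillary electrophoresis, served as readout. HepG2 cells expressing exogenous GAL4-chimera reporter constructs were exposed for 24 h. Gain of signal over DMSO was evaluated.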

[5] = ATG_M_32_TRANS: Attagene TRANS-FACTORIAL HepG2 Assay for M32 Transcription Factor (Internal Marker) (AID 2282984; active = hit-call score of the fitted dose curve at least 0.9, where 1 is the maximum;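 also: transcript level of a background control reporter unit measured by RT-PCR and capillary electrophoresis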); settings: HepG2 Attagene TRANS M32 internal marker reporter
Procedure, shortened: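 Cell-based TRANS-format assay in HepG2: exogenous chimeric GAL4 reporter units transiently expressed, compounds applied 24 h. Reporter mRNA detected by RT-PCR plus capillary electrophoresis; this readout is an internal background marker.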

[6] = target: Nuclear receptor subfamily 4 group A member 2 (Homo sapiens) (UniProt P43354); experiment: ATG_NURR1_TRANS: Attagene TRANS-FACTORIAL HepG2 Assay for human Nuclear Receptor Related Protein 1 (NURR1) (AID 2282985; active = hit-call score of the fitted dose curve at least 0.9, where 1 is the maximum); settings: HepG2 Attagene TRANS reporter, mRNA readout
Nuclear receptor subfamily 4 group A member 2 (Homo sapiens), sequence (P43354 whole entry, looked up, the tested form may be a part): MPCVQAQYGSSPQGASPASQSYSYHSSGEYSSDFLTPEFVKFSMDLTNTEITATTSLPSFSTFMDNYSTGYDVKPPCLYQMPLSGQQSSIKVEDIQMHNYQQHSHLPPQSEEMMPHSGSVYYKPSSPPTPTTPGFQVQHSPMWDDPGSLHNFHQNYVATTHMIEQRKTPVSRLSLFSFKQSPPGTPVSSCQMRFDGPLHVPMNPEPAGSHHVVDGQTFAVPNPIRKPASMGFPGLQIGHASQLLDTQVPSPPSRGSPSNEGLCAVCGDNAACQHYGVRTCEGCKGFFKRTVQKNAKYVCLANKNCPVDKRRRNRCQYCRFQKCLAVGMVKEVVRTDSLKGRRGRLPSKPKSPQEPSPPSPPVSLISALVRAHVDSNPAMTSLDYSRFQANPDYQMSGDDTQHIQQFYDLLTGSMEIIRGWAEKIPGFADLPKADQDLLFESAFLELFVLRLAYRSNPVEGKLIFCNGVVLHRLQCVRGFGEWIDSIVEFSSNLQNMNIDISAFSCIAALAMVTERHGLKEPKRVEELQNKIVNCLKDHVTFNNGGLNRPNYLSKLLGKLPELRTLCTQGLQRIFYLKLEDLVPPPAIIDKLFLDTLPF
Procedure, shortened: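 Measures transcriptional activation by an exogenous NR-Gal4 chimera in transfected HepG2 liver cells. After 24 h, reporter RNA is reverse-transcribed, amplified and resolved by capillary electrophoresis; DMSO defines baseline.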

[7] = target: Transcriptional activator Myb (Homo sapiens) (UniProt P10242); experiment: ATG_Myb_CIS: Attagene CIS-FACTORIAL HepG2 Assay for human Myeloblastosis (Myb) Proto-Oncogene Transcription Factor (AID 2282986); settings: HepG2 Attagene CIS-FACTORIAL Myb reporter transcription; actives raise or lower the signal
Transcriptional activator Myb (Homo sapiens), sequence (P10242 whole entry, looked up): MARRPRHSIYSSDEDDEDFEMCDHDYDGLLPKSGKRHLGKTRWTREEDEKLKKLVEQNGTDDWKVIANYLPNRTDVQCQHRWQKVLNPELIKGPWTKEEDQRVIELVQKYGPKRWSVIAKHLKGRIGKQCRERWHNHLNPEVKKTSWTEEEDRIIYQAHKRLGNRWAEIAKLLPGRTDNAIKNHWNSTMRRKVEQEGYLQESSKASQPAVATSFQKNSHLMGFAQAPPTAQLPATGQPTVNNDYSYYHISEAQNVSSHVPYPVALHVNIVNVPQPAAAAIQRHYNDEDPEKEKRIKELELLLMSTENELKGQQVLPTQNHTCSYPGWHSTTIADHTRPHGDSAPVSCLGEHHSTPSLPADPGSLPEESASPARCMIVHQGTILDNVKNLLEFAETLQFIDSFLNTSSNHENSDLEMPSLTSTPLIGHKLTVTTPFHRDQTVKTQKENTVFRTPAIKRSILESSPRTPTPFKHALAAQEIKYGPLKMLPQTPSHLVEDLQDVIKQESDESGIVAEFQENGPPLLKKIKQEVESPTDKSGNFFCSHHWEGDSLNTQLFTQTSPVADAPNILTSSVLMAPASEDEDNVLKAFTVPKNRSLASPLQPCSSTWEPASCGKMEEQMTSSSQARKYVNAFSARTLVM
Procedure, shortened: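 In this HepG2 transient-transfection format, cis-regulated reporter mRNA is quantified 24 h post-dosing by RT-PCR with capillary electrophoresis, fitted bidirectionally to DMSO baseline.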

[8] = target: Nuclear respiratory factor 1 (Homo sapiens) (UniProt Q16656); experiment: ATG_NRF1_CIS: Attagene CIS-FACTORIAL HepG2 Assay for human Nuclear Respiratory Factor 1 (NRF1) Orphan Gene (AID 2282987); settings: HepG2 NRF1 cis-element reporter, Attagene multiplex; actives raise or lower the signal
Nuclear respiratory factor 1 (Homo sapiens), sequence (Q16656 whole entry, looked up): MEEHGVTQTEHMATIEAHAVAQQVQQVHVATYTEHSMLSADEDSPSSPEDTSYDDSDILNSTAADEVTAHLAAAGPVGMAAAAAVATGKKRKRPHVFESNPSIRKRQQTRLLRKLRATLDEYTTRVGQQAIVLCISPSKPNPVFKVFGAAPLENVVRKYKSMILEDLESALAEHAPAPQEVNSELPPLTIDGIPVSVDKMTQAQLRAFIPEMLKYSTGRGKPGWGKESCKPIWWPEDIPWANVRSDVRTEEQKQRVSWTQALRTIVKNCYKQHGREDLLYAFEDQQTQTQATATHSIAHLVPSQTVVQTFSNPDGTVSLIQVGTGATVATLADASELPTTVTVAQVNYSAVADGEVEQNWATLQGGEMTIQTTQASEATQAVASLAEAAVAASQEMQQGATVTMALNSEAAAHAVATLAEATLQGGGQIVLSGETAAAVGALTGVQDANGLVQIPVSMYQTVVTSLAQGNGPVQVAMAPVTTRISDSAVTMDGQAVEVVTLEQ
Procedure, shortened: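 Using DMSO as baseline, gain- or loss-of-signal was fitted for reporter mRNA levels in HepG2 cells transiently transfected with cis-regulated reporter units. Samples were taken 24 h after dosing and read by RT-PCR with capillary electrophoresis.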

[9] = ATG_NFI_CIS: Attagene CIS-FACTORIAL HepG2 Assay for human Nuclear Factor I (NFI) (AID 2282989); settings: HepG2 cis-regulatory reporter, NFI response element transcription; actives raise or lower the signal
Procedure, shortened: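 Transient MRTU transfection of HepG2 → 24 h chemical dosing → total RNA, oligo(dT) RT → PCR, 6-FAM primer extension, HpaI cut → capillary electrophoresis. Endpoint fitted bidirectionally relative to DMSO.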

[10] = target: Myc proto-oncogene protein (Homo sapiens) (UniProt P01106); experiment: ATG_Myc_CIS: Attagene CIS-FACTORIAL HepG2 Assay for human Myelocytomatosis (Myc) Proto-Oncogene Transcription Factor (AID 2282990); settings: HepG2, Attagene cis-reporter transcription factor activity; actives raise or lower the signal
Myc proto-oncogene protein (Homo sapiens), sequence (P01106 whole entry, looked up): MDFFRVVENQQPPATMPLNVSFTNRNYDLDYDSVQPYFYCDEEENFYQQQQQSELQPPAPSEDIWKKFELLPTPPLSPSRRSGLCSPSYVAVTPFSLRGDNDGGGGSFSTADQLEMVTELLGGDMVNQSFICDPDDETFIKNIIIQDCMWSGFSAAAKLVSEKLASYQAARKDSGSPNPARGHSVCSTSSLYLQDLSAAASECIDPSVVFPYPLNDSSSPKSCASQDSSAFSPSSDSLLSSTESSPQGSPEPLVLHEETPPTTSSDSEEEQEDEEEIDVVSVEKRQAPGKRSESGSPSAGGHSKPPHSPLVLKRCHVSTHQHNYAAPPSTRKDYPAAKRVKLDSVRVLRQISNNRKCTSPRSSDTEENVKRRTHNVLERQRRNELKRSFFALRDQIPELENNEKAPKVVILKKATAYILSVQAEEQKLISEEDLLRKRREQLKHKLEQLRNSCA
Procedure, shortened: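 HepG2, transient MRTU transfection (cis promoters, endogenous TFs); 24 h dosing; TriZol RNA → oligo(dT) RT → PCR → 6-FAM primer extension → HpaI cut → CE. Bidirectional fit vs DMSO.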

[11] = ATG_NF_kB_CIS: Attagene CIS-FACTORIAL HepG2 Assay for human Nuclear Factor Kappa B (NF-kB) (AID 2282991); settings: HepG2 Attagene cis-factorial NF-kB reporter mRNA; actives raise or lower the signal
Procedure, shortened: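 Endpoint from a 52-component multiplexed HepG2 reporter panel: cis-regulated transcription units transiently transfected, 24 h dosing, reporter mRNA quantified by RT-PCR and capillary electrophoresis, scored as increase or decrease against DMSO.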

[12] = ATG_NRF2_ARE_CIS: Attagene CIS-FACTORIAL HepG2 Assay for human Nuclear Factor Erythroid 2 Related Factor 2 (NFR2) response to Antioxidant Response Elements (ARE) (AID 2282992); settings: HepG2 Attagene ARE/NRF2 reporter, transcription factor activity; actives raise or lower the signal;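 as to AC50: reporter mRNA level measured by RT-PCR and capillary electrophoresis fluorescence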
Procedure, shortened: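 Readout: reporter mRNA quantified by RT-PCR plus FAM-labelled primer extension, HpaI digestion and capillary electrophoresis, 24 h after dosing transfected HepG2 cells. Gain or loss of signal is fitted bidirectionally against DMSO baseline.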

[13] = ATG_Oct_MLP_CIS: Attagene CIS-FACTORIAL HepG2 Assay for human Octamer-Binding Transcription Factor (Oct) (AID 2282993); settings: HepG2 Attagene cis-factorial Oct reporter, mRNA; actives raise or lower the signal
Procedure, shortened: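 Transient MRTU transfection of HepG2 → 24 h compound treatment → RNA isolation, reverse transcription, PCR → 6-FAM primer extension, HpaI digest → capillary electrophoresis. Activity fitted both directions against DMSO.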

[14] = target: Cellular tumor antigen p53 (Homo sapiens) (UniProt P04637); experiment: ATG_p53_CIS: Attagene CIS-FACTORIAL HepG2 Assay for human p53 Transcription Factor (AID 2282994); settings: HepG2 p53 cis-element reporter, Attagene mRNA; actives raise or lower the signal
Cellular tumor antigen p53 (Homo sapiens), sequence (P04637 whole entry, looked up): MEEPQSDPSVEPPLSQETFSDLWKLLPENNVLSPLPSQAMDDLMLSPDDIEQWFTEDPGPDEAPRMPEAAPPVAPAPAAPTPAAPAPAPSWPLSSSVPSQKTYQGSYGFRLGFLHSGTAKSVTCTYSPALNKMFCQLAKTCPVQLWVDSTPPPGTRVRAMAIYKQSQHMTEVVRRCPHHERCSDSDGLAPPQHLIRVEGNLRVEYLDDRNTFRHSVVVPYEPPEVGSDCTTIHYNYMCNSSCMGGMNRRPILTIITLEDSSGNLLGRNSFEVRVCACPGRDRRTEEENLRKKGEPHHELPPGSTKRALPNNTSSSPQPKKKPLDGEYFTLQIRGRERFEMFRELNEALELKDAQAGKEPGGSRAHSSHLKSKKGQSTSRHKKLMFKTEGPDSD
Procedure, shortened: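 Read-out: reporter mRNA by RT-PCR plus capillary electrophoresis with fluorescence detection. Human HepG2 liver cells carried transfected multi-reporter cis-element constructs, dosed 24 h. Gain or loss of signal fitted bidirectionally against DMSO control.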

[15] = BSK_3C_TissueFactor: BioMAP Diversity Plus: 3C Assay for Tissue Factor Biomarker Activity (AID 2282997); settings: BioMAP 3C HUVEC, tissue factor biomarker readout; actives raise or lower the signal
Procedure, shortened: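 Tissue Factor measured by ELISA, 24 h after treatment of primary HUVEC in the BioMAP 3C setting.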

[16] = BSK_3C_uPAR: BioMAP Diversity Plus: 3C Assay for Urokinase-type plasminogen activator receptor (uPAR) Biomarker Activity (AID 2282998); settings: BioMAP 3C HUVEC, uPAR biomarker ELISA; actives raise or lower the signal
Procedure, shortened: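 ELISA readout of uPAR on human vascular endothelium (umbilical vein primary cells), taken 24 h after chemical dosing. Increases and decreases are both fitted relative to DMSO vehicle.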

[17] = BSK_3C_VCAM1: BioMAP Diversity Plus: 3C Assay for Vascular cell adhesion molecule 1 (VCAM1) Biomarker Activity (AID 2282999); settings: BioMAP 3C HUVEC, VCAM1 ELISA, cytokine-stimulated; actives raise or lower the signal
Procedure, shortened: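 Activity fitted in both directions relative to DMSO, with ELISA measurement of the surface marker on primary HUVEC (3C) at 24 h post-treatment; parallel SRB staining (0.1% SRB, TCA-fixed, 560 nm) flagged overt cytotoxicity.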

[18] = BSK_4H_Eotaxin3: BioMAP Diversity Plus: 4H Assay for Eotaxin 3 Biomarker Activity (AID 2283000); settings: primary human endothelial cells (HUVEC); actives raise or lower the signal;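 also: CCL26 protein level quantified by ELISA in parallel with SRB cytotoxicity check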
Procedure, shortened: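 Eotaxin-3 (CCL26) levels were measured by ELISA in HUVEC primary cultures 24 h post-dosing. Gain or loss of signal was fitted in both directions, with DMSO serving as baseline and negative control.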

[19] = target: Hepatocyte nuclear factor 4-alpha (Homo sapiens) (UniProt P41235); experiment: ATG_HNF4a_TRANS: Attagene TRANS-FACTORIAL HepG2 Assay for human Hepatocyte Nuclear Factor 4 alpha (HNF4a) (AID 2282982; active = hit-call score of the fitted dose curve at least 0.9, where 1 is the maximum); settings: HepG2 HNF4a transactivation reporter, mRNA readout
Hepatocyte nuclear factor 4-alpha (Homo sapiens), sequence (P41235 whole entry, looked up): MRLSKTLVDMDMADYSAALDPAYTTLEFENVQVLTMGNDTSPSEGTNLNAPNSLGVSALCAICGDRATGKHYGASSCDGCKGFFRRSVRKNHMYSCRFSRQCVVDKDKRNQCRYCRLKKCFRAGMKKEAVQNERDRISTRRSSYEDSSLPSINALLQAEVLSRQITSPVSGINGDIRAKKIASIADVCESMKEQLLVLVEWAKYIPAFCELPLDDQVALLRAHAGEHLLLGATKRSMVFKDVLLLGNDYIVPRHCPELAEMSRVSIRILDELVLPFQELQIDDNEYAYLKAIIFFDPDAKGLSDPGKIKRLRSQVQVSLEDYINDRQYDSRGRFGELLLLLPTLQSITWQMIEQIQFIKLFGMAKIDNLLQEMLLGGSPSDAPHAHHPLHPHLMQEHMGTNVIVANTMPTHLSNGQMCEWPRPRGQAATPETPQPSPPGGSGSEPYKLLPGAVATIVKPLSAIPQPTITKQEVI
Procedure, shortened: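 Multiplexed reporter assay: transfected HepG2, 24 h exposure, total RNA → oligo(dT) RT → PCR → 6-FAM extension → HpaI digest → CE fluorescence. DMSO = negative control.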

## CC(CN=Cc1ccccc1O)N=Cc1ccccc1O (stereo not drawn)
[1]
  outcome: inactive
[2]
  outcome: inactive
[3]
  outcome: inactive
[4]
  outcome: inactive
[5]
  outcome: inactive
[6]
  outcome: inactive
[7]
  outcome: inactive
[8]
  AC50: 55.3 µM (active)
[9]
  outcome: inactive
[10]
  outcome: inactive
[11]
  AC50: 63.6 µM (active)
[12]
  AC50: 69.5 µM (active)
[13]
  outcome: inactive
[14]
  outcome: inactive
[15]
  outcome: inactive
[16]
  outcome: inactive
[17]
  outcome: inactive
[18]
  outcome: inactive

## CCCCCCC(C)(C)S
[1]
  outcome: inactive
[3]
  outcome: inactive
[4]
  outcome: inactive
[5]
  outcome: inactive
[6]
  outcome: inactive
[7]
  outcome: inactive
[8]
  outcome: inactive
[9]
  outcome: inactive
[10]
  outcome: inactive
[11]
  outcome: inactive
[12]
  outcome: inactive

## COC(C)(C)CCCC(C)CC=O (stereo not drawn)
[1]
  outcome: inactive
[3]
  outcome: inactive
[19]
  outcome: inactive
[5]
  outcome: inactive
[6]
  outcome: inactive
[7]
  outcome: inactive
[8]
  outcome: inactive
[9]
  outcome: inactive
[10]
  outcome: inactive
[11]
  outcome: inactive
[12]
  outcome: inactive
[13]
  outcome: inactive
[14]
  outcome: inactive

## c1ccc(CN(Cc2ccccc2)Cc2ccccc2)cc1
[1]
  outcome: inactive
[2]
  outcome: inactive
[4]
  outcome: inactive
[6]
  outcome: inactive
[7]
  outcome: inactive
[9]
  outcome: inactive
[10]
  outcome: inactive
[11]
  outcome: inactive
[12]
  AC50: 100 µM (active)
[13]
  outcome: inactive

## CN(C)c1cccc(O)c1
[1]
  outcome: inactive
[2]
  outcome: inactive
[5]
  outcome: inactive
[6]
  outcome: inactive
[7]
  outcome: inactive
[8]
  outcome: inactive
[9]
  outcome: inactive
[10]
  outcome: inactive
[11]
  outcome: inactive
[12]
  outcome: inactive
[13]
  outcome: inactive
